Only some compounds are listed: those with a hit (about 4% of all), similar ones and a draw of the others.
Mtb bLac sens = beta-lactam sensitization of Mtb H37Rv; M. tuberculosis H37Rv growth with meropenem, percent inhibition; inhibition, % at 25 µM; 330,000 tested, 0.27% active; AID 434955; call rule not given here;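 also: growth measured after seven days incubation then overnight dye step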
Mtb UGM inh = blocks M. tuberculosis UGM enzyme; P9WIQ1; purified UGM, fluorescence polarization probe displacement; inhibition, % at 10 µM; 320,000 tested, 0.06% active; AID 504406; in the data active = inhibition above about 10%, passing the limit was not always enough; inconclusive = no clear call, values can overlap the other calls
RecA intein inh = Mtb RecA intein splicing inhibition; AID 2221; cell-free RecA intein splicing, fluorescence; P9WHJ3; inhibition, % (no concentration beside the values); 290,000 tested, 0.75% active; in the data active = inhibition above about 30%; inconclusive = no clear call, values can overlap the other calls
Target sequence (P9WHJ3 whole entry, looked up): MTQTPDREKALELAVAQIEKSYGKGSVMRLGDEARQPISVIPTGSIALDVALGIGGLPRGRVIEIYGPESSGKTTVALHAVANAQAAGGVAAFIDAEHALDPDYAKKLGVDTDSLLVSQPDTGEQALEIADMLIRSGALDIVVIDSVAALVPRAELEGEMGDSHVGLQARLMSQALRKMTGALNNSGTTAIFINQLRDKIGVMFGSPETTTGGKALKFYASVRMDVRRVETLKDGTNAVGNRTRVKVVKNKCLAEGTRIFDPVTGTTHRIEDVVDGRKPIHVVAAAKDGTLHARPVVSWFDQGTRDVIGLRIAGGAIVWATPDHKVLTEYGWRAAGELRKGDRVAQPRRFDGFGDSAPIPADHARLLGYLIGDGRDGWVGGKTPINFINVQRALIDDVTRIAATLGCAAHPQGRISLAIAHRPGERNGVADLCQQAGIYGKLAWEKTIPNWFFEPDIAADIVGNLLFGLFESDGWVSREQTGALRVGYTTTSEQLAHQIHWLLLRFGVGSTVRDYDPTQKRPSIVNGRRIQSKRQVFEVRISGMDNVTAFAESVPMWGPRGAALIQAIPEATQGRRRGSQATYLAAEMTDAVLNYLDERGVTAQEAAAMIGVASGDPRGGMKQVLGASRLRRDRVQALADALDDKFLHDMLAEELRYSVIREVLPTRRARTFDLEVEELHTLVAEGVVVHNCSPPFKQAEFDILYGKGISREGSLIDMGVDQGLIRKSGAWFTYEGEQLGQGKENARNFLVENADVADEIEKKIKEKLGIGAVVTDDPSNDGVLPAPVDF
FBA Mtb inh = inhibits M. tuberculosis FBA enzyme | purified M. tuberculosis FBA, fluorescence read-out | inhibition, % at 1 µM | 360,000 tested, 2.3% active
Rv3671c inh = inhibitors of M. tuberculosis serine protease Rv3671c. AID 2606. P9WHR9. inhibition, % at 5.96 µM. 320,000 tested, 0.048% active; in the data active = inhibition above about 38%;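 also: extracellular domain of Rv3671c used as enzyme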
GDH-TPI counter-1 = inhibits GDH-TPI coupling enzymes, artifact for Mtb FBA screen. 360,000 tested, 1.2% active. GDH-TPI coupled enzyme counterscreen, NADH absorbance. inhibition, % at 4.8 µM; in the data active = inhibition above about 30%
Mtb FBA confirm = Mtb FBA inhibition, confirmed; purified M. tuberculosis FBA, fluorescence read-out; inhibition, % at 1 µM; AID 651616; 5,600 tested, 78% active; shares compounds with FBA Mtb inh
GDH-TPI counter-2 = GDH-TPI inhibition counter-screen for FBA inhibitors | inhibition, % at 1 µM | shares compounds with FBA Mtb inh | GDH-TPI coupled enzyme counterscreen, fluorescence | 5,600 tested, 81% active | AID 652141; in the data active = inhibition above about 10%
GDH-TPI DR = GDH-TPI dose response counter-screen for Mtb FBA | AID 652145 | GDH-TPI coupled enzyme assay, fluorescence, artifact counterscreen | 170 tested, 79% active | IC50, µM | shares compounds with FBA Mtb inh; call rule not given here
Large screens that a line does not name were inactive (follow-up assays come after a bar, where shown). Rule as the data show it, unless noted: active = inhibition above about 27%; inactive = the rest.

CC(=O)Oc1ccc2c(=O)c(-c3ccccc3)c(C)oc2c1	FBA Mtb inh 42.7 | Mtb FBA confirm 49.4 | GDH-TPI counter-2 43.1
Cc1ccc2cc(CN(CCO)Cc3nnnn3Cc3ccc(F)cc3)c(=O)[nH]c2c1	none
CCOCCCn1c(=NC(C)=O)c(C(=O)OCC)cc2c(=O)n3ccccc3nc21	none
C=CCn1c(SCC(=O)Nc2ccc(F)cc2)nnc1-c1cnccn1	none
CCC(C)Sc1cc(-c2nc3ccccn3c2NC2CCCCC2)ccc1OC (stereo not given)	FBA Mtb inh 34 | Mtb FBA confirm 87 | GDH-TPI counter-2 78
COC(=O)Cc1c(C)c2ccc(OC3CCCCC3=O)c(C)c2oc1=O (stereo not given)	FBA Mtb inh 108 | Mtb FBA confirm inactive | GDH-TPI counter-2 17
Cc1ccc(C(=O)N2CCCN(c3nc4cc5c(cc4cc3C#N)OCO5)CC2)cc1	FBA Mtb inh 45.5 | Mtb FBA confirm 144.6 | GDH-TPI counter-2 87.8
Cc1oc2c(c(C)cc3oc(=O)c(CC(=O)N[C@H](C(=O)O)C(C)C)c(C)c32)c1C	none (no result: Rv3671c inh)
Cc1nc2cc(NS(=O)(=O)c3ccccc3F)ccc2s1	none
CSCC[C@H](NC(=O)Cc1c(C)c2c(cc(C)c3c(C)coc32)oc1=O)C(=O)O	FBA Mtb inh 53 (no result: Rv3671c inh) | Mtb FBA confirm active | GDH-TPI counter-2 187
c1ccc(-c2cnc(-c3cccnc3)o2)cc1	FBA Mtb inh 93 (no result: RecA intein inh) | Mtb FBA confirm 192 | GDH-TPI counter-2 155
CCOc1ccc(CCNC(=O)COC(=O)/C=C/c2cccc(OC)c2)cc1OCC	none
COc1cccc(CNC(=O)C2CCCN(C(=O)c3ccc(Cl)cc3)C2)c1 (stereo not given)	none (no result: Mtb UGM inh, RecA intein inh)
O=[N+]([O-])c1ccccc1S(=O)(=O)Nc1ccc(-c2ccc(N3CCOCC3)nn2)cc1	FBA Mtb inh 53 (no result: Mtb UGM inh) | Mtb FBA confirm active | GDH-TPI counter-2 active
CCc1ccc(Nc2n[n+](-c3ccccc3)c(-c3ccc(N(CC)CC)cc3)s2)cc1	FBA Mtb inh 51.4 | Mtb FBA confirm 36.3 | GDH-TPI counter-2 34.8
Cc1cc(=O)oc2cc(NC(=O)Cc3ccccc3[N+](=O)[O-])ccc12	FBA Mtb inh 63 (no result: RecA intein inh) | Mtb FBA confirm 30 | GDH-TPI counter-2 19
CCOc1ccccc1C=NNC(=O)C1CC1	none (no result: Mtb bLac sens, Mtb UGM inh, RecA intein inh, Rv3671c inh)
COc1ccc(OC)c(NC(=O)C2(C)CCN2C(=O)C2(c3ccc(Cl)cc3)CCC2)c1 (stereo not given)	none (no result: Mtb bLac sens, Mtb UGM inh, RecA intein inh, Rv3671c inh)
Cc1cccc(COc2ccc(S(=O)(=O)N3CCOCC3)cc2[N+](=O)[O-])c1	none (no result: Mtb bLac sens, Mtb UGM inh, RecA intein inh, Rv3671c inh)
CCOC(=O)N1CCN(C(=O)C2COc3ccccc3O2)CC1 (stereo not given)	none
CCOC(=O)CC1(CC(=O)OCC)NC(=O)c2c(C)sc(C(=O)OCC)c2N1	FBA Mtb inh 30.6 | Mtb FBA confirm inactive | GDH-TPI counter-2 inactive
N#Cc1cc2cc3c(cc2nc1N1CCCCC1)OCCO3	FBA Mtb inh 47.5 | Mtb FBA confirm 55.3 | GDH-TPI counter-2 41.9
CN(C(=O)CN1CCN(c2cnn(-c3ccccc3)c(=O)c2Cl)CC1)C1CCS(=O)(=O)C1 (stereo not given)	none (no result: RecA intein inh)
COC(=O)c1ccc(CNC(=O)COC(=O)/C=C/c2cccc(OC)c2)cc1	FBA Mtb inh 28 (no result: Mtb bLac sens, Mtb UGM inh, RecA intein inh, Rv3671c inh) | Mtb FBA confirm 168 | GDH-TPI counter-2 157
Cc1cccn2c(=O)c3cc(C(=O)N(C)C)n(C)c3nc12	FBA Mtb inh 49 | Mtb FBA confirm 93 | GDH-TPI counter-2 69
O=c1[nH]c2cc3c(cc2cc1CN(Cc1ccc2c(c1)OCO2)Cc1nnnn1CC1CCCO1)OCO3 (stereo not given)	FBA Mtb inh 40 | Mtb FBA confirm 47 | GDH-TPI counter-2 40
CN1C(=O)[C@H]2[C@@H](C3CC3)N3C(=O)CN(Cc4ccccn4)C(=O)[C@@]3(Cc3ccccc3)[C@H]2C1=O	FBA Mtb inh 68 | Mtb FBA confirm 70 | GDH-TPI counter-2 57
CCN(CC)CCCN(Cc1cc2cc3c(cc2[nH]c1=O)OCO3)C(=S)NCCCOC	FBA Mtb inh 40, GDH-TPI counter-1 34 | Mtb FBA confirm active | GDH-TPI counter-2 173
O=C(CCCCCNC(=O)N1CCn2c1nc1ccccc12)NCc1ccc(F)cc1	none
COc1cc(OC)cc(-c2c(C#Cc3ccsc3)c3cc(-c4cc(OC)c(OC)c(OC)c4)ccc3n2C)c1	FBA Mtb inh 47 (no result: RecA intein inh) | Mtb FBA confirm inactive | GDH-TPI counter-2 inactive
CCCNC(=O)c1cc(C2CCCN(C(=O)c3ccc(NC(C)=O)cc3)C2)on1 (stereo not given)	none (no result: Mtb bLac sens, Mtb UGM inh, RecA intein inh, Rv3671c inh)
COc1ccccc1NC(=O)CSc1nc2c(sc3ccccc32)c(=O)n1CCN(C)C	RecA intein inh 35, FBA Mtb inh 51 | Mtb FBA confirm 76 | GDH-TPI counter-2 60
COCCNC(=O)/C(C#N)=C/c1c(N2CCN(c3ccccc3)CC2)nc2c(C)cccn2c1=O	none
O=C(O)c1cccc(NC2=C(Cl)C(=O)c3ccccc3C2=O)c1	none (no result: Mtb bLac sens, Mtb UGM inh, RecA intein inh, Rv3671c inh)
CCn1c2ccccc2c2cc(/C=N/n3c(C)nnc3C)ccc21	FBA Mtb inh 40 (no result: RecA intein inh) | Mtb FBA confirm 62 | GDH-TPI counter-2 48
O=C(NNC(=O)C1C2CCCCC21)c1coc(=O)c(Br)c1 (stereo not given)	FBA Mtb inh 54 | Mtb FBA confirm 86 | GDH-TPI counter-2 50
COc1cccc(CNC(=O)C2CCCN(S(C)(=O)=O)C2)c1 (stereo not given)	none
O=c1c2ccccc2nc2n1CCN2Cc1ccc(Cl)cc1	FBA Mtb inh 34 | Mtb FBA confirm 192 | GDH-TPI counter-2 170
Oc1ccc(Cl)cc1CNCc1ccc(Cl)nc1	none (no result: RecA intein inh)
Cc1cn([C@H]2C[C@H](O)[C@@H](CCC(=O)NC(c3ccccc3)c3ccccc3)O2)c(=O)[nH]c1=O	none (no result: Mtb bLac sens, Mtb UGM inh, RecA intein inh, Rv3671c inh)
C#CCSc1nc(-c2cccs2)ccc1C#N	FBA Mtb inh 36 | Mtb FBA confirm 51 | GDH-TPI counter-2 46
O=C(CNc1ccccc1)N/N=C/c1ccc2c(c1)OCO2	none
CC(C)CNC(=O)c1cc2nc(C3CC3)cc(C(F)(F)F)n2n1	FBA Mtb inh 79.0 | Mtb FBA confirm 62.0 | GDH-TPI counter-2 60.7
COc1ccccc1CNC(=O)C1CCN(S(=O)(=O)c2ccc(-n3cnnn3)cc2)CC1	none
CCN(CC)c1ccc(/C=N/NC(=O)c2cccc(S(=O)(=O)N3CCOCC3)c2)c(O)c1	none
COCCNC(=O)Cc1c(C)c2c(cc(C)c3c(C(C)(C)C)coc32)oc1=O	FBA Mtb inh 43 | Mtb FBA confirm 70 | GDH-TPI counter-2 65
Nc1nccnc1C(=O)OCC(=O)NCCc1ccc(S(N)(=O)=O)cc1	FBA Mtb inh 88 | Mtb FBA confirm 100 | GDH-TPI counter-2 91
COCCNC(=O)/C(C#N)=C/c1c(N2CCCCCC2)nc2ccccn2c1=O	Mtb bLac sens inconclusive, FBA Mtb inh 87 | Mtb FBA confirm 45 | GDH-TPI counter-2 47
Cc1cc(=O)oc2cc(NC(=O)c3cccc(S(=O)(=O)N(C)C)c3)ccc12	none
O=C(Nc1ccc(OC(=O)c2cccs2)cc1)c1ccco1	none
Cc1cc2oc(=O)c(CC(=O)NCCCN(C)C)c(C)c2c2occ(C(C)(C)C)c12	none (no result: FBA Mtb inh, GDH-TPI counter-1)
Cc1c(C)c2ccc(OCC(=O)NC3CCN(Cc4ccccc4)CC3)cc2oc1=O	FBA Mtb inh 38.7 | Mtb FBA confirm 49.6 | GDH-TPI counter-2 39.2

Screens deposited in PubChem BioAssay by several laboratories.
